A short description of assay [1]: Quantitative highthroughput screen to assess conditional lethalithy of NOMO1 cells grown in RPMI1640 with untreated serum (RPMI+s) (AID 1963876). Also: nearly all actives have a fitted effect of over 35% in size.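 As to viability: 100% = DMSO wells and 0% = empty wells without cells.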 The method, boiled down: (§1)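 Each medium arm—HPLM with 10% dialyzed FBS, or RPMI1640 with 5 mM glucose and 10% untreated or dialyzed FBS—was screened against an 11-point, 3-fold compound titration for 48 h at 37 °C, with CellTiter-Glo luminescence as endpoint.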

Assay [2] is described as follows: Quantitative highthroughput screen to assess conditional lethalithy of NOMO1 cells grown in RPMI1640 with dialyzed fetal bovine serum (RPMI+ds) (AID 1963877). Also: nearly all actives have a fitted effect of over 30% in size. The method, boiled down:
as §1

The nature of assay [3]: Quantitative highthroughput screen to assess conditional lethalithy of SEM cells grown in RPMI1640 with unreated serum (RPMI+s) (AID 1963883). Also: nearly all actives have a fitted effect of over 35% in size.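 As to viability: 100% = DMSO wells and 0% = empty wells without cells.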 The method, boiled down: as §1
Assay [4] can be described thus: Quantitative highthroughput screen to assess conditional lethalithy of SEM cells grown in RPMI1640 with dialyzed fetal bovine serum (RPMI+ds) (AID 1963884). Also: nearly all actives have a fitted effect of over 35% in size. The method, boiled down:
as §1

Assay [5] in a line: Quantitative highthroughput screen to assess conditional lethalithy of NOMO1 cells grown in Human Plasma-Like Medium with dialyzed fetal bovine serum (HPLM+ds) (AID 1963878). Also: nearly all actives have a fitted effect of over 35% in size.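 As to viability: 100% = DMSO wells and 0% = empty wells on each plate.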 The method, boiled down: as §1
Assay [6] in a line: Quantitative highthroughput screen to assess conditional lethalithy of P12 Ichikawa cells grown in Human Plasma-Like Medium with dialyzed fetal bovine serum (HPLM+ds) (AID 1963879). Also: nearly all actives have a fitted effect of over 35% in size. As to viability: series mostly up to about 46 µM. To be noted: Potency: viability. The method, boiled down: as §1
A short description of assay [7]: Quantitative highthroughput screen to assess conditional lethalithy of P12 Ichikawa cells grown in RPMI1640 with dialyzed fetal bovine serum (RPMI+ds) (AID 1963880). Also: nearly all actives have a fitted effect of over 35% in size.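 As to viability: 100% = DMSO wells and 0% = empty wells on each plate.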 The conditions noted are these: Potency: P12-Ichikawa viability. The method, boiled down:
as §1

A short description of assay [8]: Quantitative highthroughput screen to assess conditional lethalithy of P12 Ichikawa cells grown in RPMI1640 with untreated serum (RPMI+s) (AID 1963881). Also: nearly all actives have a fitted effect of over 35% in size. To be noted: Potency: viability. In a few lines: as §1
Assay [9] can be described thus: Quantitative highthroughput screen to assess conditional lethalithy of SEM cells grown in Human Plasma-Like Medium with dialyzed fetal bovine serum (HPLM+ds) (AID 1963882). Also: nearly all actives have a fitted effect of over 35% in size. As to viability: series mostly up to about 46 µM. In a few lines: as §1
The nature of assay [10]: Cellular viability qHTS for adrenocortical cancer (ACC) cell line SW-13 (AID 1963989). Also: nearly all actives have a fitted effect of over 65% in size.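 As to activity (max response): cells grown in serum-free medium with ITS supplement; % is scaled to controls: 0 for no effect and ±100 for the full control effect.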 The conditions noted are these: SW-13 ACC cells viability, CellTiter-Glo, 48 h; activity (max response): hits give low values. The method, boiled down: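 IC50 and maximal-response values come from four-parameter logistic fits of titration data. SW-13 cells in serum-free medium received compounds (up to 46 uM final) for 48 h before CellTiter-Glo luminescence.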

Assay [11] can be described thus: Cellular viability qHTS for adrenocortical cancer (ACC) cell line NCI-H295R (AID 1963990). Also: nearly all actives have a fitted effect of over 60% in size. The method, boiled down: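 Adrenocortical carcinoma cells, suspended at 300 000 cells/mL in serum-free DMEM plus ITS, rested overnight before pin transfer of compound. After two days' incubation, ATP-dependent luminescence was recorded and curve-fitted.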

Records with an inconclusive call do not appear. Unmarked numbers belong to inactive results. Activity calls are given as the source filed them. Calls follow the shape of the dose curve; as a rule, active = well fitted curve in the direction sought with a large enough effect; inconclusive = small, poorly fitted or top-dose-only effect, or another doubt; inactive = no such curve, though single readings can be large; an effect the other way counts as inactive or inconclusive.
Potency is read from the fitted curve at half-maximal effect.

As for `CCC(=O)O[C@]1(C(=O)CO)CC[C@H]2[C@@H]3CCC4=CC(=O)CC[C@]4(C)[C@@H]3CC[C@@]21C`, the Potency result in assay [1] is “inactive”. Besides, the Potency was 10.5 µM (active) in [2], 0.743 µM (active) in assay [3] and 1.18 µM (active) in assay [4].
With `COc1cc2c(cc1OC)CN(CCc1ccc(NC(=O)c3cccc4c(=O)c5cccc(OC)c5[nH]c34)cc1)CC2`, the Potency in assay [1] is 4.69 µM (active); in [5], 1.32 µM (active); in assay [6] it was 1.18 µM (active); in [7] it was 2.96 µM (active); in assay [8], 3.72 µM (active); in [9], 4.18 µM (active). Besides, the Potency in assay [3] was 1.05 µM (active); in [4], 0.935 µM (active). Besides, the activity (max response) in assay [10] was -3.54%. Moreover, the Potency result in [11] was “inactive”.
Consider `Cc1cc(Nc2cc(N3CCN(C)CC3)nc(C=Cc3ccccc3)n2)n[nH]1`, for which the Potency in assay [1] is 3.03 µM (active); in assay [5], 3.03 µM (active); in [6], 2.15 µM (active); in assay [8], 3.03 µM (active); in [9] it was 0.54 µM (active); in assay [3], 0.54 µM (active). For the same compound, in assay [4], the Potency is 0.429 µM (active).
For the compound `CC(=O)[C@H]1CC[C@H]2[C@@H]3CCC4=CC(=O)CC[C@]4(C)[C@H]3CC[C@]12C`, the Potency result in assay [1], in [5], in [6], in assay [7], in assay [9] and in assay [3] was “inactive” in each case.
Turning to `Cc1cccc(Nc2nc(-c3ccncc3)cs2)c1`, the Potency result in assay [1], in assay [5] and in assay [6] was “inactive” each time. Besides, the Potency is 18.7 µM (active) in [7] and 25.1 µM (active) in assay [11].
As to `O=C(O)c1c(Cl)c(Cl)c(Cl)c(Cl)c1-c1c2cc(I)c(=O)c(I)c-2oc2c(I)c(O)c(I)cc12`, the figures for the Potency in assay [1], in assay [6] and in assay [10] were 16.6 µM (active), 8.33 µM (active) and 12.6 µM (active), respectively. Further, the Potency result in assay [5] was “inactive”.
`CC(=O)[C@]1(O)Cc2c(O)c3c(c(O)c2[C@@H](O[C@H]2C[C@H](N)[C@@H](O)[C@H](C)O2)C1)C(=O)c1ccccc1C3=O`: the Potency in assay [1] was 2.96 µM (active); in assay [5], 2.96 µM (active); in [7], 1.48 µM (active); in assay [8] it was 1.48 µM (active); in [9], 1.05 µM (active); in assay [3], 0.833 µM (active). Also, the Potency in assay [4] is 1.05 µM (active).

The values above are taken from PubChem BioAssay (NCATS).
